# Screens: PubChem BioAssay, National Center for Advancing Translational Sciences (NCATS)
# GLP1R inv ag – GLP-1 receptor (human) inverse agonism | HEK293 GLP-1R CRE-luciferase, luminescence, 24 h; GLP-1R form is constitutively active | Potency, µM (doses to about 38.3 µM), inactives show at the top dose activity change, negative = inhibition, hits mostly inhibitors | 410,000 compounds, 1.6% hits | AID 624417; further: on the % scale 0 is the no-effect control and ±100 the full control effect; nearly all actives have a fitted effect of over 55% in size
#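 Readout was luciferase luminescence, measured 12 min after detection reagent at room temperature. Beforehand, GLP-1R reporter HEK293 cells had sat 12 h, then received compounds for 24 hr at 37 deg C.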
# HEK293 tox – cytotoxicity in counter-screen for GLP-1R inverse agonists | AID 624418 | HEK293 cAMP-luciferase reporter cells, luminescence, 24 h | Potency, µM (titrated, usually from 38.3 µM), for inactives: top-dose activity change, negative = inhibition, hits mostly inhibitors | 410,000 compounds, 0.13% hits;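 further: loss of luciferase light is scored as toxicity; on the % scale 0 is the no-effect control and ±100 the full control effect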
#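 Here, cytotoxicity is scored as loss of luminescence. The MLSMR collection was tested on cells seeded in medium containing 10% Nu serum, with a 24 hr compound exposure preceded by 12 hours of culture.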
# GLP-1R agonist – GLP-1 receptor (human) agonism. P43220. HEK293 GLP-1R CRE-luciferase, luminescence, 4-6 h; cells express a hypersensitive GLP-1R form. Potency, µM (titrated, usually from 45.6 µM), for inactives: top-dose activation, hits mostly activators. 380,000 compounds, 0.007% hits; further: % of control where 0% means no effect
# VP16 counter – Gal4-VP16 reporter inhibition counter-screen; Potency, µM (series often up to 53.6 µM), without a hit: at the top dose activity, negative = inhibition, hits mostly inhibitors; Drosophila S2 Gal4-VP16 UAS-luciferase, luminescence, 20 h; 310,000 compounds, 3.5% hits;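 further: Gal4-VP16 expression switched on by copper sulfate through the metallothionein promoter; on the % scale 0 is the no-effect control and ±100 the full control effect; nearly all actives have a fitted effect of over 50% in size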
# RORgamma inh – ROR gamma (mouse) transcription inhibition; Drosophila S2 Gal4-RORgamma UAS-luciferase reporter, 20 h; Potency, µM (top dose mostly 53.6 µM), inactives show at the top dose activity change, negative = inhibition, actives largely listed as inhibitors; 310,000 compounds, 5.4% hits; AID 2551; further: on the % scale 0 is the no-effect control and ±100 the full control effect; nearly all actives have a fitted effect of over 60% in size
# Target sequence (P51450 whole entry, looked up, the tested form may be a part): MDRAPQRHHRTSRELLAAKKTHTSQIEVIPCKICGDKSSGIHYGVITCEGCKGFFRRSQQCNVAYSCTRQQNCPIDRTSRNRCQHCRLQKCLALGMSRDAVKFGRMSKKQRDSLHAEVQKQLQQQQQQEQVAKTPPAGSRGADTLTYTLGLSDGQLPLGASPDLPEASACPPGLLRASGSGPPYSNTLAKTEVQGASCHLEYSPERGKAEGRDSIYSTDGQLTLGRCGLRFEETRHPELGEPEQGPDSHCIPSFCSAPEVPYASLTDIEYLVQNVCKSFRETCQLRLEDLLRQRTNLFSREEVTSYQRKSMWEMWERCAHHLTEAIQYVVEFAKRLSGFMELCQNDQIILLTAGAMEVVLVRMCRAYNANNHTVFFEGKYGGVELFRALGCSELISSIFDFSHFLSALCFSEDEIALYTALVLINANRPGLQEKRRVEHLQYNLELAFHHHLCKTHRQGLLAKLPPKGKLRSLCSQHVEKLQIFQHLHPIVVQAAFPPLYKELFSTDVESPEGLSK
#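 Using a luciferase readout, inhibitors were identified by reduced reporter activity in Drosophila cells coexpressing a copper-inducible Gal4–ROR gamma fusion and UAS-driven Photinus luciferase, incubated 20 hr after 700 uM copper sulfate.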
# Starred values were filed as active, the others as inactive; ? = inconclusive; · = no result shown; ! = not confirmed by another sample; [ ] = remark or other dose. Rows were chosen to be rich in hits. Some 5.9% of all compounds tested hit in one or more screens of this group. The call rests on the fitted dose curve; in most records, active means well fitted curve in the direction sought with a large enough effect; inconclusive means small, poorly fitted or top-dose-only effect, or another doubt; inactive means no such curve, though single readings can be large; an effect the other way counts as inactive or inconclusive. Potency means the concentration at half of the fitted maximal effect.
SMILES,GLP1R inv ag,HEK293 tox,GLP-1R agonist,VP16 counter,RORgamma inh
CCN(C(=O)CSc1nc(-c2ccc(C(C)C)cc2)no1)c1ccccc1,11µM*,3%,·,·,·
CC(=O)Nc1cccc(C(=O)/C=C/c2ccc(/C=C/C(=O)c3cccc(NC(C)=O)c3)cc2)c1,·,·,·,?,10µM*
Cn1c(CSc2nc3ccccc3n2C)nc2ccccc21,1%,-19%,5%,-23%,10µM*
O=C(CN(c1ccc(Cl)cc1)S(=O)(=O)c1ccc(Cl)c([N+](=O)[O-])c1)NCCc1ccc(F)cc1,15%,-9%,6%,7.1µM*,7.9µM*
CC1CCCN(C(=S)Nc2ccc(Nc3ccccc3)cc2)C1 (stereo unspecified),5%[7.66 µM],3%[7.66 µM],7%,?,11µM*
C[C@@H]1[C@H](C)CC[C@@]2(C(=O)O[C@H]3O[C@@H](CO[C@H]4O[C@@H](CO)[C@@H](O[C@H]5O[C@@H](C)[C@@H](O)[C@@H](O)[C@@H]5O)[C@@H](O)[C@@H]4O)[C@@H](O)[C@@H](O)[C@@H]3O)CC[C@]3(C)C(=CC[C@H]4[C@@]5(C)C[C@@H](O)[C@@H](O)[C@](C)(CO)[C@@H]5CC[C@@]43C)[C@@H]12,·,·,·,4%[17 µM],-16%[16.9 µM]
Cc1cc([N+](=O)[O-])ccc1-c1ccc(/C=N/NC(=O)c2ccc(Br)o2)o1,14%,34%,5%,7.9µM*,7.1µM*
COc1ccc(NC(=S)NCc2ccc3c(c2)OCO3)cc1,13%,11%,24%,?,13µM*
C[C@H](CO)N1C[C@H](C)[C@@H](CN(C)Cc2ccc(Cl)c(Cl)c2)Oc2c(NS(=O)(=O)c3ccc(F)cc3)cccc2C1=O,11µM*,?,-1%,·,·
O=C(NC12CC3CC(CC(C3)C1)C2)N1CCN(c2ncccn2)CC1,4%,-14%,8%,1%,-5%
COc1cccc(Oc2cn[nH]c2-c2ccc(O)cc2O)c1,43%,0%,12%,?,?
COc1ccc(CNC(=S)N/N=C/c2ccc(OC)c(OC)c2)cc1,-3%,14%,1%,?,11µM*
CCC(C)(C)n1nnnc1C(c1cccs1)N1CCc2ccccc21 (stereo unspecified),?,36%,-1%,11µM*,?
Cc1cc(C(=O)CN2CCCCC2)c(C)n1-c1ccc(F)cc1,-5%,-5%,-3%,6%,0%
N#Cc1c(N(CCO)CCO)nc(N)c2c(N)nc3c(c12)CC(=O)N3CC1CCCO1 (stereo unspecified),1%,23%,-1%,3%,8%
O=C(N/N=C/c1cc([N+](=O)[O-])ccc1O)C1C2CCCCC21 (stereo unspecified),·,·,·,2.8µM*,0.89µM*
Clc1ccc(C=NNc2ccccn2)c(Cl)c1,?,-20%,1%,·,·
COc1ccc(C)cc1NC(=O)c1oc2ccc(S(=O)(=O)N3CCC4(CC3)OCCO4)cc2c1C,10%,1%,·,·,·
Cc1ccc(NC(=S)NC(=O)C2CC2)c(C)c1,?,?,-3%,7.1µM*,5µM*
COc1cc(/C=C2\SC(=S)N(NC(=O)c3cccnc3)C2=O)ccc1O,9%,?,0%,-3%,-10%
CCCCc1cc2c(=O)c(C(=O)OC)c[nH]c2cc1OCc1ccccc1,·,·,1%,·,·
O=C(Nc1nc2ccc(F)cc2s1)c1ccccn1,?,?,-2%,1.6µM*,0.71µM*
COCc1nnc(NC(=O)COc2ccc3c(c2)OCO3)s1,-10%,-1%,13%,0%,-25%
COc1ccc2ccccc2c1/C=N/NC(=S)NCCN1CCOCC1,?,?,13%,4.5µM*,4.5µM*
COc1ccc(-c2ccc(C)cc2)cc1C1C2C=CCC(C)C2C(=O)N1Cc1ccccc1 (stereo unspecified),·,·,·,-13%,41%
SMILES,GLP1R inv ag,HEK293 tox,GLP-1R agonist,VP16 counter,RORgamma inh
Cc1ccc2nsnc2c1S(=O)(=O)Nc1cccc2nsnc12,-9%,-7%,-8%,-1%,?
Cc1cc(C)nc(NN2C(=O)/C(=C/c3ccccc3)SC2=S)n1,2%,1%,-10%,-12%,13µM*
CC(C)(C)c1ccc(C(=O)O/N=C(\N)c2ccccc2)cc1,?,-15%,-4%,6.3µM*,1.1µM*
Cc1cc(Cl)ccc1C1=CC(=O)C[C@H](c2ccc(F)cc2)C1,11µM*,-3%,-2%,·,·
Cc1cccc(C(O)(C(=O)NNc2ccc3ccccc3n2)c2cccc(C)c2)c1,4.5µM*,-3%,-4%,13µM*,10µM*
CCOC(=O)c1cc2c(nc1NC(=S)NCc1ccccc1)CCCC2,33%,5%,14%,3.5µM*,6.3µM*
NC(=O)[C@@H]1CC2(CC(c3cccc(NC(=O)COc4ccc(Cl)cc4)c3)=NO2)CN1C(=O)COc1ccc(Cl)cc1 (stereo partly specified),11µM*,-26%,-2%,-12%,38%
CCn1c(SCc2cccc(Br)c2)nnc1-c1nonc1NC(C)=O,?,150%,·,·,·
CCN(CC)S(=O)(=O)c1ccc(NN)nc1,8%,?,2%,18µM*,4.5µM*
Fc1cccc(F)c1/C=N/Nc1ccccn1,?,-25%,3%,-24%,?
COc1ccc(C2(O)CCN(CC(=O)Nc3nc(-c4ccccc4)cs3)CC2)cc1,7.1µM*,-18%,-1%,3%,1%
CN(CC(=O)Nc1ccc(F)cc1Cl)Cc1cccs1,?,3%,26%,24%,-44%
CCCN1C(=O)/C(=C\c2ccncc2)SC1=Nc1ccccc1,-18%,1%,4%,-6%,35%
CCC1=C[C@@H]2CN(C1)Cc1c([nH]c3ccccc13)[C@@](C(=O)OC)(c1cc3c(cc1OC)N(C)[C@H]1[C@@](O)(C(=O)OC)[C@H](OC(C)=O)[C@]4(CC)C=CCN5CC[C@]31[C@@H]54)C2,·,·,·,-15%,24%
O=C(CC1NCCC[C@H]1O)Cn1cnc2cc(Br)c(Cl)cc2c1=O (stereo partly specified),·,·,5%,6%,0%
CC(=Nc1ccc(O)cc1)c1sc2ccccc2c1O,?,-13%,-4%,-11%[0.365 µM],19%
CC(C)=CCOc1ccc([C@@H]2COc3c(ccc4c3C=CC(C)(C)O4)C2)c(O)c1,10µM*,?,-3%,·,·
O=C(N/N=C/c1ccc(-c2ccc([N+](=O)[O-])cc2)o1)[C@H]1C[C@@H]1c1ccccc1,14%,-17%,16%,-4%,17%
CCNc1ncc2nc(-c3ccc(F)cc3)c(=O)n(CCC#N)c2n1,·,·,·,15%,-3%
CC(C)n1c(-c2ccccc2)nc(=S)c2c1CCCC2,·,·,·,-6%,?
Cc1cc(C(=O)N/N=C/c2ccc(-c3ccc([N+](=O)[O-])cc3C)o2)n[nH]1,-7%,-7%,12%,-11%,-22%
Cc1ccc(C(=O)NCCc2ccncc2)cc1,-16%,-10%,-15%,-13%,-14%
Cc1cc(F)ccc1NC(=O)C1CCN(C(=O)c2cnn(-c3ccccc3)c2-n2cccc2)CC1,-1%,-1%,·,·,·
C=CCN(CC=C)C(=O)c1ccc2nc(Cc3ccc(OC)c(OC)c3)oc2c1,121%,-11%,-11%,13µM*,?
